HIF-2a block – blocks HIF-2a reporter activity | 786-0 RCC cells HIF-2a reporter, luciferase luminescence, overnight | inhibition, % at 18.8 µM | 360,000 compounds, 0.72% hits | AID 624352;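 active = inhibition of the luminescence signal of 40% or more relative to plate controls, in a single-dose primary screen at 18.75 µM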
KKLEB tox – reduces viability of KKLEB cystic fibrosis airway cells | KKLEB CF airway cells viability, ATPlite luminescence, overnight; active compounds read low; cells stimulated with P. aeruginosa culture filtrate | activity change (cytotoxicity), % at 5 µM | 360,000 compounds, 0.36% hits;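 active = corrected activity change at or below -50% at 5 µM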
CF NFkB inh – cystic fibrosis NF-kB activation inhibition. inhibition, % at 5 µM. KKLEB NF-kB-GFP reporter, PAF-induced, GFP fluorescence overnight. 360,000 compounds, 0.86% hits;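 active = at least 50% inhibition at 5 µM, scaled per plate between neutral and stimulator controls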;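 note: PAF is a Pseudomonas aeruginosa culture filtrate used as stimulus; plate controls were PAF-stimulated DMSO wells for no effect and unstimulated DMSO wells for full effect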
Peg3 prom inh – reduces Peg3 promoter-driven luciferase expression in HeLa | 360,000 compounds, 1.7% hits | inhibition, % at 20 µM | HeLa PEG-Prom luciferase reporter, luminescence, overnight;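 active = inhibition of at least 50% at 20 µM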
TROY NFkB inh – inhibitors of TROY-dependent NF-kB signaling | Q293 LMP1-TROYcd NF-kB luciferase reporter, 4 h | inhibition, % at 10 µM | 360,000 compounds, 0.98% hits;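 active = compounds whose plate-normalised and pattern-corrected inhibition of the luciferase reporter signal at the single screening dose is 50% or more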
TWEAK Fn14 block – TWEAK-Fn14 signaling inhibition; TWEAK-stimulated Fn14 reporter cells, luciferase luminescence, 8 h; inhibition, % at 10 µM; 360,000 compounds, 2% hits; AID 1159606; in the data active = inhibition above about 50%
An asterisk follows results filed as active; nt = no result given. The list is not random: actives were taken first. Their share in the collection is about 3.9%.

SMILES | HIF-2a block | KKLEB tox | CF NFkB inh | Peg3 prom inh | TROY NFkB inh | TWEAK Fn14 block
CC(OC(=O)c1ccc(O)cc1)C(=O)Nc1nc(-c2ccccc2)cs1 (centres undefined) | -71 | 11 | -17 | -24 | 42 | 55*
O=C(c1ccc(C(F)(F)F)cc1)N1CCN(c2ccc(N3CCOCC3)nn2)CC1 | 11 | 5 | -13 | 1 | -28 | 2
CCCCCCc1cc2cc(-c3nnc(-c4ccccc4O)o3)c(=O)oc2cc1O | -4 | -66* | -34 | 36 | 43 | 55*
COc1ccc(-c2csc(-c3cccs3)n2)c(OC)c1 | -203 | -6 | -14 | -243 | -45 | -4
CCOC(=O)c1ccc(Nc2cc(C)nc(-c3ccccc3)n2)cc1 | -13 | -8 | -17 | 27 | 71* | 12
Cn1ncc(Br)c1C(=O)N1CCCC1 | 0 | 17 | -2 | 9 | -14 | -11
Oc1cccc(/C=C/c2ccc3cccc(O)c3n2)c1 | -154 | -8 | -8 | -205 | -25 | 19
CCCn1c(SCC(=O)N2c3ccccc3Sc3ccccc32)nc2c1c(=O)n(C)c(=O)n2C | 16 | -12 | 22 | 27 | 50* | -25
COc1ccc(CC(=O)N2CCCc3ccccc32)cc1 | -34 | -4 | -8 | -47 | 35 | 50*
CCN1CCc2c(sc(NC(=O)Cc3ccccc3)c2C(=O)OC)C1 | -42 | -15 | 8 | -13 | 0 | -21
Cc1c(NC(=O)c2cccc(NC(=O)c3ccco3)c2)cccc1C(=O)O | 3 | 8 | 10 | -2 | -1 | -14
O=C1C=CC2(O[C@H](c3ccccc3)[C@@H](c3ccccc3)O2)[C@H](Sc2ccccc2O)C1 | 89* | -86* | 89* | 108* | 80* | 105*
CCOC(=O)C1=C(c2ccccc2)NC(N)=NC1c1ccc(OCc2ccc(Cl)cc2)c(OC)c1 (centres undefined) | 4 | 3 | 3 | 110* | -22 | 23
CCCCC(=O)Nc1nnc(C)s1 | 3 | 14 | -14 | 2 | -6 | 8
CC(C)(C)OC(=O)NCCCC[C@H](NC(=O)c1[nH]cnc1C(=O)Nc1ccc(Cl)cc1)C(=O)OC(C)(C)C | 19 | 4 | 10 | 63* | 13 | 11
Cc1cc(C)n(-c2ccc(C(=O)Nc3ccc(C)c(S(=O)(=O)N4CCOCC4)c3)cc2)n1 | -2 | 4 | -11 | 34 | 64* | 64*
COc1ccc(S(=O)(=O)N2CCCCC2c2cc(C(=O)NC(C)C)no2)cc1 (centres undefined) | -4 | 2 | 0 | -6 | -31 | -29
O=C(Nc1ccccn1)c1ccc(Cl)c(S(=O)(=O)N2CCc3ccccc32)c1 | -64 | -1 | -6 | -27 | 33 | 56*
COCCn1c(Cc2ccccc2)nnc1SCc1nc2ccccc2c(=O)[nH]1 | 10 | 2 | -2 | 8 | -1 | -3
CC1N(C)c2cc(NC(=O)c3ccco3)ccc2C1(C)C (centres undefined) | -194 | 11 | 0 | -210 | 53* | 49
Cc1ccc(-c2nn(-c3ccccc3)cc2/C=N/NC(=O)c2ccc(Br)o2)cc1 | -95 | 9 | -14 | -122 | 10 | 35
O=C(Cn1nc(CNc2ccc(Cl)cc2)[n+]2c1CCCCC2)c1ccccc1 | -2 | 6 | 4 | 3 | 1 | -4
O=C(c1ccc(S(=O)(=O)N2CCCCC2)cc1)N1CCN(CCN2C(=O)c3cccc4cccc(c34)C2=O)CC1 | -14 | -10 | -27 | 68* | 51* | 54*
NC(=S)NNC(=O)c1cc(C(F)(F)F)cc(C(F)(F)F)c1 | 18 | 4 | -8 | 4 | 18 | -12
CCOC(=O)C(=Cc1ccc(-n2ccnc2)cc1)C(=O)OCC | 93* | -9 | 71* | 107* | 64* | 96*
SMILES | HIF-2a block | KKLEB tox | CF NFkB inh | Peg3 prom inh | TROY NFkB inh | TWEAK Fn14 block
NC(=O)c1cc2c3ccccc3ccn2c1-c1ccccc1 | -113 | -5 | 20 | -86 | 47 | 52*
CCCCc1ccc(NC(=O)c2cnccn2)cc1 | -96 | -27 | -8 | -63 | 1 | 64*
CN(C)CCn1cnc2c(c1=N)C(c1ccccc1)c1ccc3ccccc3c1O2 (centres undefined) | -9 | -10 | 10 | 109* | -48 | -24
CCN(CC)CCNc1ccc(C)c2sc3ccc(O)cc3c(=O)c12 | 10 | 5 | -171 | 98* | -91 | -194
CC(C)n1nc(C(=O)Oc2cccc(Cl)c2Cl)c2ccccc2c1=O | -5 | -11 | 13 | 31 | -14 | 36
O=C(CCCN1C(=O)/C(=C\c2cccs2)SC1=S)Nc1cc([N+](=O)[O-])ccc1O | 7 | -14 | 53* | 40 | 40 | -3
CCn1c(CN2CCC(C)CC2)nc2cc(S(=O)(=O)N3CCCCC3)ccc21 | 19 | 2 | 10 | 9 | 1 | 3
O=S(=O)(NC1CCN(S(=O)(=O)c2c(F)cccc2F)C1)c1ccc2c(c1)OCCO2 (centres undefined) | 10 | 6 | -12 | 6 | 19 | 22
COc1ccc(CCN=Cc2c(C)[nH]n(-c3ccc([N+](=O)[O-])cc3)c2=O)cc1OC | 16 | -7 | -20 | 0 | -11 | 15
Cc1nc(=S)c2c([nH]1)-c1ccccc1CC21CCCCC1 | 11 | -6 | 6 | 8 | -5 | 75*
CCCCN(CC)CCNC(=O)c1cc2c(C)nc3ccccc3c2o1 | 12 | -2 | -6 | 10 | -11 | -4
O=C(COC(=O)c1cccc(Br)c1)NCc1ccco1 | 0 | -7 | 14 | 18 | -8 | 16
CCn1cc(C(=O)NC(C)C23CC4CC(CC(C4)C2)C3)cn1 (centres undefined) | 19 | -9 | 6 | 22 | 3 | -8
O=C(CN1CCN(c2ncc(C(F)(F)F)cc2Cl)CC1)NCCNc1ncc(C(F)(F)F)cc1Cl | 26 | -4 | 14 | 42 | nt | 76*

Compound activity as filed in PubChem BioAssay.
